Only some compounds are listed: those with a hit (about 5.4% of all), similar ones and a draw of the others.
CSC inhib = cancer stem cell viability inhibitors, primary screen, luminescence; hit rate 1.1% among 300,000; AID 2717, 2010; inhibition, % at 7.5 µM; cancer stem cell-like cells viability; in the data active = inhibition above about 75%; tested in HMLE shEcad cells
Calb FLC = C. albicans growth inhibition with fluconazole, primary screen, CaCi-2 strain, Alamar Blue fluorescence; C. albicans CaCi-2 (fluconazole-resistant clinical isolate) + fluconazole, 48 h; growth inhibition, % (test concentration not listed); hit rate 0.57% among 300,000;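 active = growth inhibition above about 58% in most replicates, limit read from the data, passing the limit was not always enough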;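 note: all wells also contain fluconazole at 8 µg/ml as a sub-toxic cotreatment; 0% = median of DMSO wells and 100% = median of geldanamycin control wells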
MPTP inh = mitochondrial permeability transition pore inhibitors, primary screen, biochemical, isolated mouse mitochondria, absorbance | Ca2+ swelling absorbance, 30 min | hit rate 1.4% among 360,000 | inhibition, % at 10 µM | AID 602449, 2012;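 active = inhibition of 50% or more, scaled per plate between neutral and stimulator controls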;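 note: 0% = DMSO wells given calcium and 100% = 1 mM EGTA wells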
Mdm2-MdmX inh = inhibitors of human Mdm2-MdmX association, primary screen, cell-based, luminescence, split luciferase, SaOS-2, uHTS. hit rate 3% among 330,000. Protein Mdm4 (Homo sapiens) + E3 ubiquitin-protein ligase Mdm2 (Homo sapiens), …. AID 485346, 2010. SaOS-2 split-luciferase Mdm2/MdmX complementation. inhibition, % at 8 µM;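 active = inhibition of at least 50% at 8 µM in the primary screen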
Beta cell apopt = inhibitors of cytokine-induced beta cell apoptosis, primary screen, luminescence | protection from apoptosis, % (test concentration not listed) | INS-1E cytokine-induced death, ATP luminescence, 48 h; percent of positive-control rescue, neutral wells zero | hit rate 0.8% among 300,000;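 active = Every replicate reaches about 75%, or at least half do and their mean reaches it too, limit read from the data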;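 note: 0% = cytokine-treated negative control wells and 100% = positive control rescue; higher means more ATP so stronger rescue from cytokine killing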
SKKanGAS inh = S. pyogenes SKKanGAS growth inhibitors in kanamycin, primary screen, streptokinase expression inhibitor project, SKKanGAS strain, BacTiter-Glo luminescence | hit rate 1.3% among 300,000 | AID 1662, 2009 | 6 h | inhibition, % at 7.5 µM;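 active = mean replicate score, as percent of positive control median, at least 50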;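 note: strain carries kanamycin resistance gene driven by streptokinase promoter and grows in 40 µg/ml kanamycin; loss of luminescence reflects streptokinase promoter inhibition or plain growth inhibition; 0% = median of DMSO wells and 100% = positive control at its reference dose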
An asterisk follows results filed as active.

What do the screens show for `N/C(=N\OC(=O)c1cc([N+](=O)[O-])ccc1Cl)c1ccccn1`?
CSC inhib: -6; Calb FLC: 10; MPTP inh: 0; Mdm2-MdmX inh: 35; Beta cell apopt: -6; SKKanGAS inh: -3

Results for CN(C(=O)c1cccc(NC(=O)Cc2cccc(NC(=O)C3CCCN(C(=O)C4CC4)C3)c2)c1)C1CC1 (configuration not stated) ?
MPTP inh: -2

Results for Cc1ccc(OCc2cc(C(=O)NC(C)Cc3cccnc3)no2)cc1C (configuration not stated) ?
CSC inhib: -4; Calb FLC: 5; MPTP inh: -1; Mdm2-MdmX inh: -48; Beta cell apopt: -7; SKKanGAS inh: -3

How did CCCCN(CC)S(=O)(=O)c1ccc(C(=O)Nc2nnc(-c3ccccc3Cl)o2)cc1 do in these assays?
CSC inhib: -9; Calb FLC: 54; MPTP inh: -26; Mdm2-MdmX inh: 8; Beta cell apopt: 14; SKKanGAS inh: 99*

How did COc1ccc(/C=C/C(=O)c2ccccc2)cc1COc1ccc(F)cc1 do in these assays?
CSC inhib: 29; Calb FLC: -5; MPTP inh: 0; Mdm2-MdmX inh: 9; Beta cell apopt: 3; SKKanGAS inh: 1

What do the screens show for `CCCCN(CC)S(=O)(=O)c1ccc(C(=O)Nc2nnc(CSC)o2)cc1`?
CSC inhib: 4; Calb FLC: -5; MPTP inh: -12; Mdm2-MdmX inh: 21; Beta cell apopt: -2; SKKanGAS inh: 25

What do the screens show for `Cc1ccc([N+](=O)[O-])c(OCCN2CCCCCC2)c1`?
CSC inhib: -1; Calb FLC: -30; MPTP inh: 0; Mdm2-MdmX inh: -2; Beta cell apopt: 79*; SKKanGAS inh: -6

What do the screens show for `O=C1c2cccc3c(O)ccc(c23)C(=O)N1Cc1ccccc1`?
CSC inhib: 20; Calb FLC: 100*; MPTP inh: 14; Mdm2-MdmX inh: 9; Beta cell apopt: -1; SKKanGAS inh: 11

How did CCn1c(=O)c(C(=O)NCCCc2ccccc2)c(O)c2ccccc21 do in these assays?
CSC inhib: 8; Calb FLC: -7; MPTP inh: 1; Mdm2-MdmX inh: -9; Beta cell apopt: -2; SKKanGAS inh: 5

What do the screens show for `O=C(Nc1cc(-c2ccccc2)[nH]n1)c1ccc(Cl)cc1`?
CSC inhib: 60; Calb FLC: -1; MPTP inh: 11; Mdm2-MdmX inh: 1; Beta cell apopt: -1; SKKanGAS inh: 75*

How did Cc1ccc(-c2nc3ncccn3c2NC2CCCCC2)o1 do in these assays?
CSC inhib: -12; Calb FLC: 8; MPTP inh: 1; Mdm2-MdmX inh: 31; Beta cell apopt: -2; SKKanGAS inh: -5

Results for O=C1NC[C@@H](Cc2cccc3ccccc23)N(CCCCC2CCCCC2)C1=O ?
CSC inhib: 88*; Calb FLC: 28; MPTP inh: -3; Mdm2-MdmX inh: 19; Beta cell apopt: 0; SKKanGAS inh: 82*

What do the screens show for `O=c1cc(N2CCCCC2)c(-c2ccccc2)nn1Cc1ccccc1Cl`?
CSC inhib: -6; Calb FLC: 0; MPTP inh: 0; Mdm2-MdmX inh: 24; Beta cell apopt: 11; SKKanGAS inh: 43

How did CN(/N=C/c1ccc(Cl)cc1)c1ncc(Cl)cc1C(F)(F)F do in these assays?
CSC inhib: 51; Calb FLC: -5; MPTP inh: 3; Mdm2-MdmX inh: -22; Beta cell apopt: 6; SKKanGAS inh: 73*

Results for CS(=O)(=O)c1nc(-c2ccccc2)cc(C(F)(F)F)n1 ?
CSC inhib: 107*; Calb FLC: 62; MPTP inh: 0; Mdm2-MdmX inh: -32; Beta cell apopt: 108*; SKKanGAS inh: -23

What do the screens show for `COc1ccc(COc2cc(-c3cccc(OC)c3)nc3ccc(NC(=O)c4ccc(N(C)C)cc4)cc23)cc1`?
CSC inhib: 80*; Calb FLC: -7; MPTP inh: 2; Mdm2-MdmX inh: 39; Beta cell apopt: 3; SKKanGAS inh: 15

What do the screens show for `O=C1COc2ccc(S(=O)(=O)N3CCCC3)cc2N1`?
CSC inhib: -5; Calb FLC: -2; MPTP inh: 0; Mdm2-MdmX inh: 10; Beta cell apopt: 0; SKKanGAS inh: 0

Bioassay records (PubChem)
